Here are results for 22 molecules from PubChem BioAssay (Tox21).

The nature of test [1]: qHTS assay for small molecule agonists of the p53 signaling pathway (AID 651631; calls by dose curve; further: nearly all actives have a fitted effect of over 15% in size). In a few lines: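 Readout was fluorescence from the LiveBLAzer FRET substrate, applied for 2 h at room temperature after 16 h compound exposure at 37 °C. Cells were the p53RE-bla HCT-116 line, with beta-lactamase driven by p53 response elements.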
A general note: qHTS replaces the single test concentration by a dilution series.

A short description of test [2]: qHTS assay for small molecules that induce genotoxicity in human embryonic kidney cells expressing luciferase-tagged ATAD5 - cell viability (AID 651634; calls by dose curve; further: nearly all actives have a fitted effect of over 25% in size). In short, it runs like this:
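HEK293T ATAD5-luc cells, 2,000/well; compound 15.5 hr, 37C/5% CO2; CellTiter-Fluor 30 min, 37C; fluorescence read.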

Test [3] in a line: qHTS assay for small molecule disruptors of the mitochondrial membrane potential - cell viability (AID 720634; calls by dose curve;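 further: human HepG2 liver cancer cells; series mostly up to about 83 µM; nearly all actives have a fitted effect of over 20% in size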). In short, it runs like this:
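Luminescence from CellTiter-Glo (ATP content) gave viability in HepG2 cells, read in the same wells as the MMP dye assay after 1 hr compound exposure at 37 C.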

Test [4] is described as follows: qHTS assay to test for compound auto fluorescence at 535 nm (green) in HepG2 cells (AID 720675).
Test [5] can be described thus: qHTS assay to test for compound auto fluorescence at 460 nm (blue) in HEK293 cells (AID 720678). In a few lines:
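HEK293 cells (2,000 per well, medium with 10% dialyzed FBS) attached for 4-5 hr at 37C, then received compound and stood overnight at 37C, 5% CO2. Blue fluorescence was read at Ex/Em 405/460 nm and expressed relative to triamterene.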

A short description of test [6]: qHTS assay to test for compound auto fluorescence at 590 nm (red) in HEK293 cells (AID 720679). In a few lines: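 HEK293 cells (2,000/well, medium with 10% dialyzed FBS) attached for 4-5 hr at 37C, received 23 nL compound and were incubated overnight at 37C, 5% CO2. Red fluorescence was then read at 540/590nm Ex/Em, referenced to Rose Bengal sodium.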
A short description of test [7]: qHTS assay for small molecules that induce genotoxicity in human embryonic kidney cells expressing luciferase-tagged ATAD5 (AID 651632). Further: nearly all actives have a fitted effect of over 15% in size. In short, it runs like this:
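Luminescence read-out: after 16 hr compound exposure at 37C, ATAD5-luciferase HEK293T cells received Amplite, 30 min RT, then CCD imaging. A rise in signal marks genotoxic stress.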

The nature of test [8]: qHTS assay for small molecule agonists of the p53 signaling pathway - cell viability (AID 651633; calls by dose curve; further: series mostly up to about 83 µM; nearly all actives have a fitted effect of over 30% in size). In short, it runs like this: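 p53RE-bla cells were treated with compound for 16 hours at 37 C. Cytotoxicity was then measured as CellTiter-Glo luminescence after 30 min at room temperature.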
Test [9] in a line: qHTS assay for small molecule disruptors of the mitochondrial membrane potential (AID 720635). Further: potency means the concentration at half of the fitted maximal effect. In a few lines:
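HepG2 cells exposed to compound 1 hr at 37C, then Mito-MPS dye 30 min. Ratio read of aggregate (540/590 nm) versus monomer (490/535 nm) fluorescence.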

A short description of test [10]: qHTS assay to test for compound auto fluorescence at 590 nm (red) in HepG2 cells (AID 720674). In a few lines:
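Fluorescence at 590 nm emission following 540 nm excitation was recorded from HepG2 wells one hour after compound transfer, with DMSO-only wells as vehicle and Rose Bengal sodium equivalency as the scale.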

Unmarked numbers belong to inactive results. Inconclusive results are not listed. Calls of active or inactive are those of the source. Unless noted, the call rests on the fitted dose curve; in most records, active means well fitted curve in the direction sought with a large enough effect in the repeat runs; inconclusive means weak or mixed curves; inactive means no such curve, though single readings can be large; an effect the other way counts as inactive or inconclusive.

Take `O=C(O)c1cc(Cl)cc([N+](=O)[O-])c1Cl`: the molecule was classed as inactive in test [1], in test [3], in [4], in test [5] and in test [6]. In test [2], the Potency entry is “inactive”.
Take `CC(CC=O)CCCC(C)(C)O` (configuration not stated): the Potency entry in test [7], in test [2] and in test [9] was “inactive” throughout. Further, the call in test [8], in [3], in test [10], in [4], in [5] and in test [6] was inactive.
Consider `O=C(O)Cc1cn(-c2ccccc2)nc1-c1ccc(Cl)cc1`, for which the call in test [1], in test [3], in test [10], in [4], in test [5] and in [6] was inactive. Further, the Potency result in test [2] and in test [9] was “inactive” throughout.
For `O=C1O[C@@H]2[C@@H](O)[C@H](O)O[C@@H]2[C@H]1O`, the molecule was classed as inactive in [1], in [3], in test [10], in test [4], in [5] and in test [6]. Further, the Potency entry in test [2] and in [9] was “inactive” throughout.
Consider `BrCc1cccc(Oc2ccccc2)c1`, for which the Potency entry in test [7] and in test [2] was “inactive” each time. The outcome in test [8], in [3], in test [10], in test [4], in [5] and in test [6] was inactive.
Consider `O=C(O)c1cc(Br)c(O)c(Br)c1`, for which the Potency result in test [7], in test [2] and in [9] was “inactive” in each case. The outcome in [8], in test [3], in test [10], in [4], in test [5] and in test [6] was inactive.
Turning to `CC/C=C\CC1=C(C)CCC1=O`, the Potency entry in test [7] and in test [2] was “inactive” throughout. Also, the call in [8], in test [3], in [4], in test [5] and in test [6] was inactive.
As for `N[C@@H](COP(=O)(O)O)C(=O)O`, the Potency entry in test [7], in test [2] and in [9] was “inactive” throughout. In addition, the outcome in [8], in test [3], in test [10], in test [4], in test [5] and in test [6] was inactive.
In the case of `CCCCCCCCSCC`, the Potency entry in test [7] and in test [2] was “inactive” in each case. In addition, the result in test [8], in test [3], in test [10], in test [4], in test [5] and in test [6] was inactive.
Consider `C=C(C)C(=O)OCCOP(=O)(O)OCCOC(=O)C(=C)C`, for which the Potency entry in [7], in test [2] and in test [9] was “inactive” in each case. Besides, the outcome in [8], in test [3], in test [4], in test [5] and in test [6] was inactive.
As for `CCCCCCOc1ccccc1C(N)=O`, the Potency entry in test [7] and in test [2] was “inactive” throughout. Further, the result in test [8], in [3], in [10], in test [4], in test [5] and in test [6] was inactive. In addition, the Potency in [9] is 6.68 µM (active).
As for `CCN(CC)CC(=O)Nc1c(C)cccc1C`, the outcome in [8], in test [3], in test [10], in [4], in [5] and in test [6] was inactive. The Potency result in [2] and in [9] was “inactive” each time.
For the molecule `CCNC(=O)C1CC(C)CCC1C(C)C` (configuration not stated), the Potency result in test [7] and in [2] was “inactive” in each case. In addition, the molecule was called inactive in [3], in test [10], in test [4], in test [5] and in [6].
For `N[C@@H](CCC(=O)N[C@@H](CS)C(=O)NCC(=O)O)C(=O)O`, the result in test [8], in [3], in test [4], in test [5] and in test [6] was inactive. Also, the Potency result in test [2] and in test [9] was “inactive” in each case.
Regarding `CC(C)(C)OC(=O)c1ccc(O)cc1`, the Potency entry in test [7] and in test [2] was “inactive” in each case. In addition, in test [9], the Potency was 21.7 µM (active). The molecule was classed as inactive in [10], in [4], in [5] and in test [6].
Take `CC(C)N(c1ccccc1)C(C)C`: the Potency result in [7] and in [2] was “inactive” in each case. In addition, the result in test [3], in test [10], in [4], in test [5] and in [6] was inactive.
For `CCC(C)(CCC(C)C)C(=O)O` (configuration not stated), the Potency result in [2] is “inactive”. Moreover, the call in test [3], in test [10], in test [4], in [5] and in test [6] was inactive.
In the case of `COc1cc(N)ccc1C`, the Potency entry in test [7] and in [9] was “inactive” throughout. Also, the call in [8], in [3], in [10], in test [4], in test [5] and in test [6] was inactive.
Regarding `C[C@@H](Oc1ccc(CNC(=O)c2cccnc2Oc2ccc3c(c2)OCO3)c(F)c1)C(=O)O`, the molecule was classed as inactive in test [8], in test [3], in test [10], in [4], in [5] and in test [6]. Further, in [2], the Potency result was “inactive”.
For the molecule `O=C1c2ccccc2C(=O)c2cc(S(=O)(=O)O)ccc21`, the molecule was called inactive in test [8], in test [3], in test [10], in test [4], in test [5] and in test [6]. The Potency entry in test [2] is “inactive”.
Turning to `CC(C)(C)c1cc(CCC(=O)NN)cc(C(C)(C)C)c1O`, the Potency entry in test [7] and in test [2] was “inactive” in each case. Also, the result in test [3], in [10], in test [4], in test [5] and in [6] was inactive.
Turning to `NNc1nnc(NN)c2ccccc12`, the call in [8], in test [3], in [10], in test [4], in [5] and in test [6] was inactive. In addition, in test [2], the Potency result was “inactive”.
